# Rows were chosen to be rich in hits. Some 12% of all compounds tested hit in one or more screens of this group.
# BAZ2B inh – qHTS Assay for Inhibitors of BAZ2B. 360,000 tested, 4.4% active. Bromodomain adjacent to zinc finger domain protein 2B (Homo sapiens), Q9UIF8. Potency, µM (doses to about 114 µM), inactives show top-dose activity change, negative = inhibition, actives largely listed as inhibitors. AlphaScreen BAZ2B-H3K14Ac peptide displacement; further: on the % scale 0 is the no-effect control and ±100 the full control effect; nearly all actives have a fitted effect of over 60% in size
#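 AlphaScreen luminescence quantifies BAZ2B engagement of H3K14Ac peptide; the protein and biotinylated peptide are both at 50 nM final, buffer PBS pH 7.4 with 0.01% Tween-20, all steps at room temperature.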
# JMJD2A Tudor inh – qHTS Assay for Inhibitors of JMJD2A-Tudor Domain | Lysine-specific demethylase 4A (Homo sapiens), O75164 | AlphaScreen JMJD2A-Tudor / H3K4me3 peptide binding | Potency, µM (titrated, usually from 114 µM), for the others: top-dose activity change, negative = inhibition, most hits filed as inhibitors | 390,000 tested, 4.4% active | AID 504339, 2011; further: on the % scale 0 is the no-effect control and ±100 the full control effect; nearly all actives have a fitted effect of over 50% in size
# L3MBTL1 inh – qHTS Assay for the Inhibitors of L3MBTL1; Lethal(3)malignant brain tumor-like protein 1 (Homo sapiens), Q9Y468; AlphaScreen L3MBTL1–H3K9me1 peptide binding; Potency, µM (highest dose often 57.1 µM), without a hit: at the highest dose activity, negative = inhibition, most hits filed as inhibitors; 230,000 tested, 0.66% active; AID 485360, 2010; further: on the % scale 0 is the no-effect control and ±100 the full control effect; nearly all actives have a fitted effect of over 60% in size
# Target sequence (Q9Y468 whole entry, looked up): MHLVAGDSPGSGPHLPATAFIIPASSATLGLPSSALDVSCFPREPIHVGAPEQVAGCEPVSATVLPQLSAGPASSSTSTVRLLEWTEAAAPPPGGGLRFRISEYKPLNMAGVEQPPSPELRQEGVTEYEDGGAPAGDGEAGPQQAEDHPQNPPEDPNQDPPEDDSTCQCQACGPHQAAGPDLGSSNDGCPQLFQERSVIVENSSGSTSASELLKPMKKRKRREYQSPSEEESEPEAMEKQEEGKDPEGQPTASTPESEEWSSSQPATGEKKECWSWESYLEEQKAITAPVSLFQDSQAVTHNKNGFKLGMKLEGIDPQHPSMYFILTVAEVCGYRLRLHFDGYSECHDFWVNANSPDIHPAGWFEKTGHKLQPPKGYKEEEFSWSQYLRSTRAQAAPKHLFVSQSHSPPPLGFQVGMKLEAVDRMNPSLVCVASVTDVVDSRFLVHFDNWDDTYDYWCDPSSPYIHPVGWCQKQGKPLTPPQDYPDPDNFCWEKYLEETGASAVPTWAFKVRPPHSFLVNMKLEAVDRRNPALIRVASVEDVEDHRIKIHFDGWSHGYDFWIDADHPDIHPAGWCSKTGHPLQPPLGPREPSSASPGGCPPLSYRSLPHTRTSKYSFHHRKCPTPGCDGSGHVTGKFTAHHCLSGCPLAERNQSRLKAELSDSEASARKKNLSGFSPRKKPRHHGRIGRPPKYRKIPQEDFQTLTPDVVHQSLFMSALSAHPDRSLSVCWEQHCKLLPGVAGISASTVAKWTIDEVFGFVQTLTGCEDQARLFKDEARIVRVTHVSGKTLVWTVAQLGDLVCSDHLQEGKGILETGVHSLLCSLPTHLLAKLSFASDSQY
#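 L3MBTL1 50 nM + b-AHA-H3(1-15)K9me1 75 nM, 30 min RT; compound added, 30 min RT; streptavidin donor/Ni-chelate acceptor beads 10 ug/mL each final, 30 min RT dark; AlphaScreen read.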
# G9a inh – qHTS Assay for Inhibitors of Histone Lysine Methyltransferase G9a. G9a H3K9 monomethylation, AlphaScreen, 2 h. Histone-lysine N-methyltransferase EHMT2 (Homo sapiens), Q96KQ7. AID 504332, 2011. 350,000 tested, 8.8% active. Potency, µM (highest dose often 102 µM), without a hit: at the top dose activity, negative = inhibition, most hits filed as inhibitors; further: on the % scale 0 is the no-effect control and ±100 the full control effect; nearly all actives have a fitted effect of over 75% in size
#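 Readings reflect AlphaScreen signal from monomethyl-H3K9 antibody detection. HMT at 20 nM; substrate b-H3K9 500 nM; cofactor SAM 20 uM; 2 h RT reaction; compounds tested as titrations in qHTS with 15 min preincubation.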
# HP1b binding inh – HTS for Inhibitors of HP1-beta Chromodomain Interactions with Methylated Histone Tails; Chromobox protein homolog 1 (Homo sapiens), P83916; AlphaScreen HP1-beta / biotin-H3K9me3 peptide binding; Potency, µM (series often up to 114 µM), without a hit: top-dose activity change, negative = inhibition, actives largely listed as inhibitors; 390,000 tested, 0.56% active; AID 540317, 2011; further: nearly all actives have a fitted effect of over 70% in size
#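 AlphaScreen: HP1-beta (50 nM) preformed 30 min with biotin-H3(1-18)K9me3 peptide (50 nM) in PBS pH 7.4, 0.01% Tween-20. Compound added for 30 min at RT, then streptavidin donor/nickel chelate acceptor beads (10 ug/mL) for 30 min.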
# Sfp inh – qHTS Assay for Inhibitors of Bacillus subtilis Sfp phosphopantetheinyl transferase (PPTase). 4'-phosphopantetheinyl transferase ffp (Bacillus subtilis), Q9F4F7. Biochemical Sfp PPTase activity, qHTS. Potency, µM, for inactives: largest response in the series, negative = inhibition, hits mostly inhibitors. 310,000 tested, 3.5% active. AID 1490, 2009;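 further: the enzyme is Sfp with the accession as filed and its product quenches rhodamine fluorescence; 0% = enzyme reaction without inhibitor and -100% = no enzyme wells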
#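 Compounds were incubated with enzyme (final 15 nM) for 15 min at room temperature before substrate addition started the reaction. Fluorescence at 525 nm excitation, 598 nm emission was recorded immediately and after 30 minutes.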
# * hit, by the source's call; ? = inconclusive; nt = no result given; [ ] = remark or other dose. The call rests on the fitted dose curve; in most records, active means well fitted curve in the direction sought with a large enough effect; inconclusive means small, poorly fitted or top-dose-only effect, or another doubt; inactive means no such curve, though single readings can be large; an effect the other way counts as inactive or inconclusive. Potency means the concentration at half of the fitted maximal effect.
SMILES,BAZ2B inh,JMJD2A Tudor inh,L3MBTL1 inh,G9a inh,HP1b binding inh,Sfp inh
COc1ccc(CN2CCc3ccccc3C2)c(OC)c1,?,2.8µM*,3%,-128%[59 µM],?,-19%
COc1ccc(S(=O)(=O)N2CCN(CC(=O)Nc3ccc(F)c(F)c3)CC2)cc1,8%,-11%,-3%,45µM*,13%,7%
COc1ccc(-n2nc3cc(N)c(Br)cc3n2)cc1,-3%,-17%,2%[2.29 µM],17%[0.501 µM],-2%,-6%
CCOCCCNC(=O)c1cnc2sc(N3CCCCCC3)nn2c1=O,-12%,-17%,nt,11%[59 µM],?,nt
NC(=S)N/N=C1\CC(c2ccc3c(c2)OCCO3)Oc2ccc(F)cc21 (stereo not drawn),-19%,-17%,-7%,7%,-4%,8%
COc1ccc(CCN(C)C(=O)C2CCN(Cc3ccccc3)CC2)cc1OC,12%,22µM*,?,11%,?,-7%
O=C(CSCCc1ccccn1)Nc1ccccn1,-2%,-8%,4%,56µM*,51%,-9%
O=C(N/N=C/c1cccnc1)c1ccc([N+](=O)[O-])cc1Cl,14%,-15%,12%,-11%,15%,4%
Cc1ccc(S(=O)(=O)NCC(=O)N/N=C/c2ccc(Cl)cc2Cl)cc1,-10%,-24%,-4%,11%,12%,45µM*
Cc1ccccc1N=Nc1c(C)[nH]n(-c2ccccc2)c1=O,?,?,-7%,2.2µM*,35µM*,20%
O=C(CNC(=O)c1ccccc1F)NCCCN1CCCC1=O,0%,2%,5%,3%[59 µM],32%,nt
CCCn1c(C)nc2c(NC(C)CCCN(CC)CC)nc(C)nc21 (stereo not drawn),nt,nt,nt,nt,nt,18%
O=S1(=O)CCC(NC(=S)NCCNC(=S)NC2CCS(=O)(=O)C2)C1 (stereo not drawn),9%,-10%,10%,50µM*,39%,?
COc1cc(NC(=S)NC(=O)c2ccco2)ccc1NC(=O)C(C)C,-34%,-13%,-6%,31%[12.7 µM],11%,?
COC(=O)c1ccc2nc(NC(=O)COC(=O)CSc3nc(C)cc(C)n3)sc2c1,?,-6%,3%,13µM*,30%,-17%
COc1ccc(-c2nc(SCCOc3cc(C)ccc3C(C)C)n3[nH]c(=O)cc3n2)cc1,-3%,-29%,nt,25%[59 µM],22%,nt
C#CCOCCOCCOCCNc1nc(N2CCN(C(=O)[C@H]([C@@H](C)CC)n3cc([C@@H](N)CC(C)C)nn3)CC2)nc(N2CCN(C(=O)[C@H](Cc3cc4ccccc4[nH]3)n3cc([C@@H](N)C(C)CC)nn3)CC2)n1 (stereo partly drawn),50µM*,nt,nt,2%[12.7 µM],nt,-23%
O=C(c1ccncc1)N1CCC2(CC1)CN(Cc1cc(C(F)(F)F)cc(C(F)(F)F)c1)C2,nt,nt,nt,0%[12.7 µM],nt,13%
COc1ccc(S(=O)(=O)Nc2cccc3ccccc23)cc1,nt,-23%,nt,nt,22%,nt
CCC1CCCCN1CCCNC(=O)c1c(O)nc2ccccn2c1=O (stereo not drawn),-17%,-9%,nt,79µM*,23%,5%
COc1ccc(NC(=O)c2c(N)c(C(=O)c3ccc(OC)cc3)n3ccccc23)cc1,-2%,-21%,nt,-3%[59 µM],14%,nt
Cc1c(Cl)cccc1NC(=O)CCCCCN1C(=O)CCC1=O,13%,10%,-4%,-6%[12.7 µM],34%,-12%
Cc1cc(C)n(-c2nnc(NCc3ccc(Cl)cc3)nn2)n1,?,40µM*,?,-35%,?,14%
CN1CCN(c2cc(N3CCN(C(=O)c4ccco4)CC3)c3c4c(onc24)-c2ccccc2C3=O)CC1,16µM*,40µM*,nt,35µM*,?,16µM*
O=S(=O)(Nc1cccc2cccnc12)C1CC1,nt,50µM*,nt,nt,-14%,nt
SMILES,BAZ2B inh,JMJD2A Tudor inh,L3MBTL1 inh,G9a inh,HP1b binding inh,Sfp inh
COCCCNCCCCOc1ccc(Br)cc1Cl,?,22µM*,4%,?,-50%,-16%
C/C(CC(=O)Nc1ccc(N(C)C)cc1)=N\NC(=O)c1cnccn1,-35%,79µM*,8%,?,-7%,56µM*
O=C(c1ccccc1)c1ccc(O)c(O)c1O,nt,25µM*,nt,nt,?,nt
O=C(O)/C=C/C(=O)Nc1ccc(Oc2ccccc2)cc1,-23%,-12%,-13%,nt,24%,15%
Cc1csc2nc(COC(=O)c3ccc(NC(=O)C(C)C)cc3)cc(=O)n12,-7%,-21%,nt,?,-1%,nt
Clc1ccc(CSc2nnc(-c3ccc4c(c3)OCO4)o2)cc1,57%,-2%,nt,4%[59 µM],29%,50µM*
CCN(Cc1ccccc1)c1ccc(/C=C(\C#N)c2ccccn2)cc1,8%,114%,65%,50µM*,188%,?
CN(C)c1ccc(-c2nn3c(-c4ccc(Cl)cc4)nnc3s2)cc1,14%,-22%,-9%,-34%,56%,-5%
Cc1c(Cl)cccc1NC(=O)CCS(=O)(=O)c1ccc2c(c1)CC(C)N2C(=O)C1CC1 (stereo not drawn),-20%,9%,nt,2%[59 µM],53%,nt
Cc1ccc(Cn2c(C)c(CNCCCc3ccccc3)c(C(=O)O)c2C)cc1,?,-30%,nt,0%[59 µM],13%,nt
CC1(C)CC(=O)C(C=Nc2cccnc2/N=C/C2=C(O)CC(C)(C)CC2=O)=C(O)C1,0%,-10%,nt,?,3%,20%
COc1ccc(C2C=C(c3ccccc3)Nc3nnnn32)cc1 (stereo not drawn),-1%,-16%,1%,50µM*,31%,-11%
O=C(CSc1ncccn1)N/N=C/c1cccc([N+](=O)[O-])c1,1%,1%,-1%,3%[59 µM],27%,14%
Cc1ccc(NC(=O)c2c(C)cc(C)nc2SCC(=O)Nc2ccc(Br)cc2)cc1,1%,1%,nt,-2%[59 µM],34%,nt
Cc1cccc(C(=O)c2c(N)sc3c2CCCC3)c1,-36%,?,-5%,32µM*,-30%,45µM*
CC(OC(=O)c1cnccn1)C(=O)c1ccccc1 (stereo not drawn),7%,-5%,2%,-1%,18%,nt
COc1ccc(OC)c(NC(=O)c2cc3cc(C)ccc3n2C)c1,1%,8%,nt,-1%[59 µM],57%,nt

# Screening data (PubChem)
